# Source: PubChem BioAssay AID1159580 (chemical genetic matrix, 2015)
# The campaign covered roughly 5,500 compounds. About 2,000 (36%) were called active. About 18% were inconclusive and are not listed. Some of the results follow. Values without a mark were called inactive. No stated cut-off is given here; in the data, active means normalized growth mostly below about 0.91 (no sharp cut-off); inconclusive means no clear call, values can overlap the other calls; inactive means mostly above about 0.92.
# Assay: chemical genetic growth profiling, strain panel (AID 1159580);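 further: tested at 20 µM; growth read once vehicle control cultures reached saturation at 30 °C; 1 = growth at the plate median or of vehicle wells; lower values mean less growth of the strain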
# Conditions: S. cerevisiae deletion strains, growth OD
smiles,measurement,setting,value
O=C(OC1Cc2c(O)cc(O)cc2OC1c1cc(O)c(O)c(O)c1-c1c(C2Oc3cc(O)cc(O)c3CC2OC(=O)c2cc(O)c(O)c(O)c2)cc(O)c(O)c1O)c1cc(O)c(O)c(O)c1 (centres undefined),normalized growth,"locus YAL021C, strain ccr4, active compounds read low",0.833 (active)
same,normalized growth,"locus YAL026C, strain drs2, active compounds read low",0.982
same,normalized growth,"locus YAL030W, strain snc1, active compounds read low",0.998
same,normalized growth,"locus YBL061C, strain skt5, active compounds read low",0.982
same,normalized growth,"locus YBR009C, strain hhf1, active compounds read low",0.995
same,normalized growth,"locus YBR021W, strain FUR4, active compounds read low",0.988
same,normalized growth,"locus YBR023C, strain chs3, active compounds read low",0.941
same,normalized growth,"locus YBR171W, strain sec66, active compounds read low",1.01
same,normalized growth,"locus YBR229C, strain ROT2, active compounds read low",1
same,normalized growth,"locus YBR231C, strain swc5, active compounds read low",0.929
same,normalized growth,"locus YBR279W, strain paf1, active compounds read low",0.989
same,normalized growth,"locus YCL011C, strain gbp2, active compounds read low",1.01
same,normalized growth,"locus YCL016C, strain dcc1, active compounds read low",1.01
same,normalized growth,"locus YCL029C, strain bik1, active compounds read low",0.981
same,normalized growth,"locus YCL061C, strain MRC1, active compounds read low",1.01
same,normalized growth,"locus YCL069W, strain vba3, active compounds read low",1.02
same,normalized growth,"locus YCR088W, strain abp1, active compounds read low",1.02
same,normalized growth,"locus YDL005C, strain med2, active compounds read low",1.02
same,normalized growth,"locus YDL035C, strain GPR1, active compounds read low",1.04
same,normalized growth,"locus YDL040C, strain nat1, active compounds read low",1.03
same,normalized growth,"locus YDL074C, strain BRE1, active compounds read low",0.969
same,normalized growth,"locus YDL101C, strain DUN1, active compounds read low",1
same,normalized growth,"locus YDL185W, strain tfp1, active compounds read low",0.988
same,normalized growth,"locus YDL192W, strain arf1, active compounds read low",0.985
same,normalized growth,"locus YDR001C, strain nth1, active compounds read low",1.02
same,normalized growth,"locus YDR069C, strain doa4, active compounds read low",0.797 (active)
same,normalized growth,"locus YDR101C, strain arx1, active compounds read low",0.998
same,normalized growth,"locus YDR137W, strain rgp1, active compounds read low",0.833 (active)
same,normalized growth,"locus YDR150W, strain NUM1, active compounds read low",1
same,normalized growth,"locus YDR159W, strain sac3, active compounds read low",1.11
same,normalized growth,"locus YDR162C, strain NBP2, active compounds read low",1.02
same,normalized growth,"locus YDR195W, strain ref2",1.07
same,normalized growth,"locus YDR297W, strain sur2, active compounds read low",0.992
same,normalized growth,"locus YDR318W, strain mcm21, active compounds read low",0.995
same,normalized growth,"locus YDR334W, strain swr1, active compounds read low",0.977
same,normalized growth,"locus YDR335W, strain msn5, active compounds read low",1
same,normalized growth,"locus YDR388W, active compounds read low",0.99
same,normalized growth,"locus YDR392W, strain spt3, active compounds read low",1.02
same,normalized growth,"locus YDR502C, strain sam2, active compounds read low",0.985
same,normalized growth,"locus YEL003W, strain gim4, active compounds read low",0.989
same,normalized growth,"locus YEL037C, strain rad23, active compounds read low",0.993
same,normalized growth,"locus YEL061C, strain CIN8 (second series), active compounds read low",1.01
same,normalized growth,"locus YEL061C, strain CIN8, active compounds read low",1.01
same,normalized growth,"locus YER015W, strain faa2, active compounds read low",0.926 (active)
same,normalized growth,"locus YER016W, strain bim1, active compounds read low",1.01
same,normalized growth,"locus YER110C, active compounds read low",0.994
same,normalized growth,"locus YER111C, strain swi4, active compounds read low",0.973
same,normalized growth,"locus YER155C, strain BEM2 (second series), active compounds read low",0.994
same,normalized growth,"locus YER155C, strain BEM2, active compounds read low",0.977
same,normalized growth,"locus YER167W, strain BCK2, active compounds read low",1
same,normalized growth,"locus YFR010W, strain ubp6, active compounds read low",0.934
same,normalized growth,"locus YGL078C, strain dbp3, active compounds read low",0.987
same,normalized growth,"locus YGL086W, strain mad1, active compounds read low",1
same,normalized growth,"locus YGL167C, strain pmr1, active compounds read low",1
same,normalized growth,"locus YGL173C, strain kem1, active compounds read low",0.981
same,normalized growth,"locus YGL227W, strain vid30, active compounds read low",1.05
same,normalized growth,"locus YGL240W, strain doc1, active compounds read low",1.04
same,normalized growth,"locus YGL248W, strain PDE1, active compounds read low",1
same,normalized growth,"locus YGL253W, strain hxk2, active compounds read low",0.994
same,normalized growth,"locus YGR078C, strain PAC10, active compounds read low",0.983
same,normalized growth,"locus YGR135W, strain pre9, active compounds read low",0.989
same,normalized growth,"locus YGR252W, strain gcn5, active compounds read low",1.01
same,normalized growth,"locus YHR013C, strain ard1, active compounds read low",0.852
same,normalized growth,"locus YHR027C, strain rpn1, active compounds read low",0.849 (active)
same,normalized growth,"locus YHR030C, strain SLT2, active compounds read low",0.998
same,normalized growth,"locus YHR079C, strain IRE1 (second series), active compounds read low",0.987
same,normalized growth,"locus YHR094C, strain hxt1, active compounds read low",0.989
same,normalized growth,"locus YHR129C, strain ARP1, active compounds read low",0.983
same,normalized growth,"locus YHR142W, strain chs7, active compounds read low",0.95
same,normalized growth,"locus YHR200W, strain rpn10, active compounds read low",1
same,normalized growth,"locus YIL066C, strain RNR3, active compounds read low",1.03
same,normalized growth,"locus YIL073C, strain SPO22, active compounds read low",1.1
same,normalized growth,"locus YIL125W, strain kgd1, active compounds read low",0.973
same,normalized growth,"locus YIR030C, strain dcg1, active compounds read low",0.995
same,normalized growth,"locus YJL092W, strain hpr5, active compounds read low",1.03
same,normalized growth,"locus YJL095W, strain BCK1 (second series), active compounds read low",0.987
same,normalized growth,"locus YJL095W, strain BCK1, active compounds read low",0.976
same,normalized growth,"locus YJL115W, strain asf1, active compounds read low",1.02
same,normalized growth,"locus YJL129C, strain trk1, active compounds read low",1.04
same,normalized growth,"locus YJL134W, strain LCB3, active compounds read low",1.02
same,normalized growth,"locus YJL154C, strain vps35, active compounds read low",1.01
same,normalized growth,"locus YJL164C, strain tpk1, active compounds read low",0.937
same,normalized growth,"locus YJL166W, strain qcr8, active compounds read low",0.989
same,normalized growth,"locus YJL168C, strain set2, active compounds read low",0.981
